# PubChem BioAssay (NCI)
# This is part of a sample that, as a whole, favours compounds with a hit. Of some 83,000 tested, about 20% had one in any assay.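 Activity criterion: percent growth below 10, measured after cells in 96-well plates were exposed to a single compound concentration for 48 hours.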 A number with no mark means an inactive call. Calls of active or inactive are those of the source.
# Test system: T-47D breast
# Experiment: NCI-60 one-dose screen, 48 h (100 = growth as untreated, 0 = no growth, -100 = all killed)
# Conditions: 10 µM unless noted
row,Structure (SMILES),growth
1,CC1CC2Oc3ccc(Cl)cc3C(=O)N2O1 (stereo not drawn),104%
2,COc1cccc(C(=O)NCCNc2cc(-c3cn(-c4ccccc4)nc3-c3cccc(OC)c3)ccn2)c1,22.1%
3,CN(C)c1ccc(-c2ccc3[nH]c(=O)nc(-c4ccccc4)c3c2)cn1,61%
4,CCN(CC)CCCCCCNc1cc(OC)c(Cl)c2cccnc12,81.4%
5,NC(=N\N=C/c1ccccc1[N+](=O)[O-])/C(N)=N\N=C/c1ccccc1[N+](=O)[O-],104%
6,C[n+]1cc2cc(C(N)=O)[nH]c3c(=N)c(Cl)c(N)c1c23,48.3%
7,COc1ccc(C2=Nc3c(N)ncnc3NC(c3ccc4c(c3)OCO4)C2)cc1 (stereo not drawn),80.3%
8,CCN(CC)CCN1C(=O)c2c(c(C)c3c(oc4cc(O)ccc43)c2C)C1=O,89.5%
9,O=C(Nc1ccccc1Cl)Oc1ccc(-c2ccccc2)cc1,106%
10,O=C1/C(=C/c2ccc(F)cc2)C=C(c2ccccc2)N1CCc1ccccc1,52.1%
11,Cc1cc(Cl)ccc1Nc1nc(C(F)(F)F)ccc1C(=O)N/N=C/c1ccc(N(C)C)cc1,37%
12,CCN1CCN(c2cc(C)nc(NCc3cc(Nc4ccnc5cc(Cl)ccc45)ccc3F)n2)CC1,-17.7% (active)
13,CCN(CC)CCN1CC(O)=C(c2nc(-c3ccc(Cl)cc3)cs2)C1=N,17.2%
14,CC(=O)n1c(-c2ccc(Cl)cc2)nc2c(c1=O)C(c1ccc(Cl)cc1)c1sc3c(Cl)cccc3c1O2 (stereo not drawn),-2.51% (active)
15,CCN(CC)CCn1nc2c3c(cccc3c1=O)-c1ccccc1-2,9.48% (active)
16,Cc1cc(Cl)nc(NCc2cc(Nc3ccnc4cc(Cl)ccc34)ccc2F)n1,25.4%
17,O=C(NCCCNc1cc(-c2cn(-c3ccccc3)nc2-c2cccc(O)c2)ccn1)c1ccccc1,-13.8% (active)
18,COc1ccc(-c2cc(-c3cc(OC)ccc3OC)nc(SCC(=O)c3ccccc3)c2C#N)cc1,80.8%
19,Nc1cc2c3c(cccc3c1)C(=O)N(CCN1CCCC1)C2=O,18%

row,Structure (SMILES),growth
1,COc1ccc(-c2csc(C3=C(O)CN(CCCN4CCCC4=O)C3=N)n2)cc1OC,86.5%
2,CCCCn1c(=O)c2c(nc(NCCc3ccc(O)c(O)c3)n2CCC)n(CCCC)c1=O,49.3%
3,N#C/C(=C/C=C/c1cccc(Cl)c1)S(=O)c1ccccc1 (stereo not drawn),-47.2% (active)
4,O=C1OC(c2nc3ccccc3s2)=C/C1=C\c1ccc(O)cc1,95.7%
5,CC/C=C\CCC/C=C1/C(=O)C=C[C@@H]1C/C=C\CCCC(=O)O,55.3%
6,CC(=O)C(C)Cc1cc2c(cc1C)C(C)(C)CCC2(C)C (stereo not drawn),80.2%
7,O=[N+]([O-])c1ccc(C2CC(c3ccccc3)=Nc3ccccc3S2)cc1 (stereo not drawn),70.9%
8,COc1ccc(-c2nc3c(c(=O)n2C(C)=O)C(c2ccc(Cl)cc2)c2sc4c(Cl)cccc4c2O3)cc1 (stereo not drawn),11.9%
9,FC(F)(F)c1cc(Nc2ccc3cc(OCCCN4CCOCC4)ccc3n2)ccc1Cl,26%
10,CC(C)CCC[C@@H](C)[C@H]1CC[C@H]2[C@@H](Nc3ccc(O)cc3)CCC[C@]12C,-15.8% (active)
11,O=C(N/N=C/c1ccncc1)c1ccc(C(F)(F)F)nc1Nc1cccc(C(F)(F)F)c1,25.6%
12,COC(=O)[C@]12CC[C@@H](C)[C@H](C)[C@@H]1C1=CC[C@@H]3[C@@]4(C)C(C=O)=C[C@@](C)(COC(C)=O)[C@@H]4C(=O)C[C@@]3(C)[C@]1(C)CC2,39%
13,O=C(Nc1ccccc1)Nc1cccc(Oc2nnc(Cl)c3ccccc23)c1,-18% (active)
14,N#Cc1c(-c2ccccc2)cc(-c2ccc(Nc3nc(Nc4ccc(F)cc4)nc(Nc4ccc(F)cc4)n3)cc2)nc1N,77%
15,CCn1c(C)nc2cc(C(N)=O)ccc21,113%
16,O=C(/C=C/c1ccco1)c1ccc(Nc2nc(Nc3ccc(F)cc3)nc(Nc3ccc(Cl)cc3)n2)cc1,46.6%
17,CC/C=C\C[C@H](O)C/C=C1/C(=O)C=C[C@@H]1C/C=C\CCCC(=O)OC,-0.483% (active)
18,N#Cc1c(-c2cccc(Cl)c2)cc(-c2cccc(Cl)c2)[nH]c1=O,79.2%
19,O=C1CC(N2C(=O)/C(=C/C(Cl)=C\c3ccc([N+](=O)[O-])cc3)SC2=S)C(=O)N1c1ccc(O)cc1 (stereo not drawn),17.2%
